Screening data deposited in PubChem by National Center for Advancing Translational Sciences (NCATS).
The list is not random: actives were taken first. Their share in the collection is about 7.5%.
NPC1 prom act – NPC1 promoter activation; Huh7 NPC1 promoter luciferase reporter, 24 h; Potency, µM (titrated, usually from 9.22 µM), without a hit: at the highest dose activation, actives largely listed as activators; 2.4% of 320,000 active; AID 485313; note: % of control where 0% means no effect; nearly all actives have a fitted effect of over 60% in size
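Quantitative HTS used a cell-based reporter: Huh7 cells stably bearing the NPC1 promoter upstream of luciferase were treated with compounds for 24 h, and promoter activation was read as luminescence.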
SMN2 splice up – SMN2 splice variant enhancement. HEK293 SMN2-luciferase splicing reporter, luminescence, 30-36 h. Potency, µM (titrated, usually from 46.1 µM), for inactives: top-dose activity change, positive = activation, usual class: activators. 2.8% of 210,000 active; note: % of control where 0% means no effect; nearly all actives have a fitted effect of over 55% in size
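HEK293 cells carry an SMN2 minigene-luciferase reporter in which exon 7 inclusion puts luciferase in frame. Cells were seeded at 2000 cells/well, attached for 10-12 hours, then exposed to compounds for 30-36 hours at 37C before ONE-Glo luminescence.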
ELG1 genotox – induces genotoxicity in HEK293T cells with luciferase-tagged ELG1; HEK293T ELG1-luciferase reporter, luminescence, 16 h; Potency, µM (titrated, usually from 46 µM), without a hit: at the top dose activity change, positive = activation, hits mostly activators; 1.3% of 330,000 active; AID 504466; note: % of control where 0% means no effect; nearly all actives have a fitted effect of over 60% in size
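Step 1: seed 2,000 HEK293T ELG1-luciferase cells per well. Step 2: add compound or DMSO, incubate 16 hr at 37 °C. Step 3: ONE-Glo, 30 min at room temperature, read luminescence.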
FLuc counter – firefly luciferase modulation, counter-screen for miR-21 project; P08659; purified FLuc, Km substrates, luminescence inhibition; Potency, µM (titrated, usually from 57.5 µM), inactives show top-dose activity change, negative = inhibition, most hits filed as inhibitors; 6.9% of 360,000 active; AID 588342;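 note: plate controls were vehicle for no effect and reference inhibitor for full effect; nearly all actives have a fitted effect of over 55% in size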
Target sequence (P08659 whole entry, looked up): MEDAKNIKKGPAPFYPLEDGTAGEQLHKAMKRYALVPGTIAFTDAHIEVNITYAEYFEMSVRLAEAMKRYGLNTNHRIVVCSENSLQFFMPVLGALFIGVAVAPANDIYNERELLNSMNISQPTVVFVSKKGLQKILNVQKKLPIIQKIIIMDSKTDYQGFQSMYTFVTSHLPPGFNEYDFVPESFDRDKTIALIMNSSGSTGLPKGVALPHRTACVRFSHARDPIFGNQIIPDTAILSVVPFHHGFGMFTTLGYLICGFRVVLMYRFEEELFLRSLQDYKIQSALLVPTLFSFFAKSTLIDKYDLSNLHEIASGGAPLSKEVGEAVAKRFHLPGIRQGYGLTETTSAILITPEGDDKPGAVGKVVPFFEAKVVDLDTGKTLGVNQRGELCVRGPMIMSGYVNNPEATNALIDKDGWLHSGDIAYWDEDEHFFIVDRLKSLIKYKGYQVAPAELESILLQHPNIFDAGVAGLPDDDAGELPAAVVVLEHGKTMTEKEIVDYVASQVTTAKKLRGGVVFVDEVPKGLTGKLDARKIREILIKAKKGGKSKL
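Purified P. pyralis luciferase (10nM final) with 10uM D-luciferin and 10uM ATP (Km levels) in 50mM Tris acetate pH 7.5, 10mM Mg acetate, 0.01% Tween-20, 0.05% BSA; qHTS 6-point titration, ~60 µM downward; luminescence read.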
KinaseGlo FLuc – blocks Kinase-Glo luciferase, a counter-screen artifact; Q27757; Kinase-Glo luciferase, ATP luminescence, 8 min; Potency, µM (top dose mostly 38.3 µM), inactives show top-dose activity change, negative = inhibition, actives largely listed as inhibitors; 0.28% of 200,000 active; AID 1379; note: % is set by controls: 0 for no effect and ±100 for the full control effect; nearly all actives have a fitted effect of over 60% in size
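Luminescence was the read-out, taken after 8-minute incubation at ambient temperature. Luciferase turned over luciferin with 10 uM ATP in imidazole pH 7.2 buffer containing KCl, MgCl2, Tween 20 and BSA.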
Rab9 promoter act – activators of Rab9 promoter | Huh7 Rab9 promoter-luciferase reporter, luminescence, 24 h | Potency, µM (series often up to 9.22 µM), for the others: at the highest dose activation, negative = inhibition, most hits filed as activators | 2.8% of 320,000 active | AID 485297; note: % of control where 0% means no effect; nearly all actives have a fitted effect of over 60% in size
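Huh7 reporter line, Rab9 promoter upstream of luciferase. Compound exposure 24 h at 37 °C in reduced-serum medium with 10% FBS. Read-out: luminescence.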
* = called active by the depositor; [ ] = another dose, or the depositor's remark. Calls come from the whole dose curve; as a rule, active = well fitted curve in the direction sought with a large enough effect; inconclusive = small, poorly fitted or top-dose-only effect, or another doubt; inactive = no such curve, though single readings can be large; an effect the other way counts as inactive or inconclusive. Potency is the fitted concentration of half-maximal effect.

Screening Cc1cc(C=C2C(=O)N(C)C(=S)N(C)C2=O)c(C)n1C1CCCCC1 returned NPC1 prom act -6%, SMN2 splice up -20%, ELG1 genotox -2%, FLuc counter 3.4µM*, KinaseGlo FLuc -4% and Rab9 promoter act 3%.
Screening Cc1ccc(OC(=O)c2ccc(Br)o2)cc1 returned NPC1 prom act -6%, SMN2 splice up -11%, ELG1 genotox 0%, FLuc counter 4.8µM*, KinaseGlo FLuc -4% and Rab9 promoter act -1%.
For O=c1oc2ccccc2c(O)c1C(c1ccc([N+](=O)[O-])cc1)c1c(O)c2ccccc2oc1=O the results were NPC1 prom act -4%, SMN2 splice up -10%, ELG1 genotox -10%, FLuc counter 19µM*, KinaseGlo FLuc 0% and Rab9 promoter act 2%.
Screening O=C(CSCc1ccccc1)Nc1ccc2c(c1)OCO2 returned NPC1 prom act inconclusive, SMN2 splice up 11%, ELG1 genotox inconclusive, FLuc counter 15µM*, KinaseGlo FLuc 0% and Rab9 promoter act 3.2µM*.
For [Cl][Pd][Cl].[S-]C1=C2N=CN[C-]2[NH+]=C[N-]1.[S-]c1ncnc2[nH]cnc12 the results were SMN2 splice up -6%[9.22 µM] and KinaseGlo FLuc -1%[7.66 µM].
`CC(=O)O/C(=C1/C[C@H]2[C@@H]3CC=C4C[C@@H](OC(C)=O)CC[C@]4(C)[C@@H]3CC[C@]2(C)C1=O)C(F)(F)F` gave SMN2 splice up -3%[9.22 µM] and KinaseGlo FLuc -5%[7.66 µM].
Screening COc1ccc(/C=C/C(=O)Nc2ccc(C)cc2)cc1 returned SMN2 splice up inconclusive and FLuc counter 6.7µM*.
`CN(C)C(=O)Oc1ccc(OC(=O)c2ccccc2)cc1` gave NPC1 prom act -4%, SMN2 splice up 5%, ELG1 genotox inconclusive, FLuc counter 6.7µM*, KinaseGlo FLuc inconclusive and Rab9 promoter act -2%.
Screening O=C1NC(=O)N(c2ccc3c(c2)OCO3)C(=O)/C1=C/c1ccsc1 returned NPC1 prom act -2%, SMN2 splice up 19%, ELG1 genotox 3%, FLuc counter 19µM*, KinaseGlo FLuc 5% and Rab9 promoter act -7%.
Cc1ccc2nc(N3CCN(C)CC3)[nH]c2c1 was read as NPC1 prom act inconclusive, SMN2 splice up 104%, ELG1 genotox 16µM*, FLuc counter 27µM*, KinaseGlo FLuc 2% and Rab9 promoter act inconclusive.
`O=C(O)c1cn(Cc2ccccc2)nc1-c1ccccc1` gave NPC1 prom act -1%, SMN2 splice up -11%, ELG1 genotox -3%, FLuc counter -15%, KinaseGlo FLuc 0% and Rab9 promoter act 0%.
Screening CN1C(=O)C(=Cc2ccccc2OCc2ccc(Cl)cc2)C(=O)N(C)C1=O returned NPC1 prom act -3%, SMN2 splice up inconclusive, ELG1 genotox inconclusive, FLuc counter 9.5µM*, KinaseGlo FLuc -8% and Rab9 promoter act 1%.
For O=C(c1ccc(Cl)cc1)C1CCCN(Cc2ccon2)C1 (stereo unspecified) the results were NPC1 prom act -5%, ELG1 genotox 1%, FLuc counter 0%, KinaseGlo FLuc -2% and Rab9 promoter act -4%.
For O=C(CNC(=O)c1ccc(Cl)cc1)OCC(=O)c1ccc2c(c1)OCCO2 the results were NPC1 prom act -2%, SMN2 splice up 11%, ELG1 genotox -7%, FLuc counter 21µM*, KinaseGlo FLuc 1% and Rab9 promoter act 2%.
Screening O=C(CN1CCCC1)Nc1ccc(NC(=O)Nc2ccccc2)cc1 returned NPC1 prom act inconclusive, ELG1 genotox 16%, FLuc counter 19µM*, KinaseGlo FLuc 1% and Rab9 promoter act inconclusive.
Cc1ccc2nc(NC(=O)c3cccn(Cc4ccc(Cl)cc4)c3=O)sc2c1 was read as FLuc counter 0%.
`O=C(Nc1ccon1)c1cccn(Cc2ccccc2)c1=O` gave FLuc counter -2%.
CCCC[N+]12CCC(CC1)C(C(O)(c1ccccc1)c1ccccc1)C2 (stereo unspecified) was read as NPC1 prom act -5%, ELG1 genotox -1%, FLuc counter 0% and Rab9 promoter act -9%.
`N[C@H](Cc1ccc2oc3cc(=O)c4ccccc4c-3nc2c1)C(=O)O` gave SMN2 splice up 1%[9.22 µM] and KinaseGlo FLuc -4%[7.66 µM].
Screening Cc1ccc(/C=C2\C(=O)NC(=S)N(c3cccc(F)c3)C2=O)o1 returned NPC1 prom act -3%, ELG1 genotox 0%, FLuc counter 17µM* and Rab9 promoter act -1%.
Screening CC1(C)[C@@H]2CC[C@]1(C)CN(CCC[N+](C)(C)C)C2 returned SMN2 splice up -1%[9.22 µM] and KinaseGlo FLuc -4%[7.66 µM].
N#Cc1cc2c(nc1SCC(=O)Nc1cccc(F)c1)C1CCN2CC1 was read as SMN2 splice up 6.3µM* and FLuc counter -7%.
O=C(Nc1ccc2c(c1)OCO2)c1cccn(Cc2cccc(F)c2)c1=O was read as FLuc counter 27µM*.
`O=C1NC(=O)C(=Cc2ccc(-c3ccc(S(=O)(=O)N4CCOCC4)cc3)o2)C(=O)N1` gave NPC1 prom act -1%, ELG1 genotox 11%, FLuc counter inconclusive and Rab9 promoter act 2%.
`Cc1ccc(NC(=O)c2snnc2C)cc1Cl` gave NPC1 prom act -4%, SMN2 splice up -3%, ELG1 genotox 18%, FLuc counter -12%, KinaseGlo FLuc 0% and Rab9 promoter act -1%.
COc1cc(N2CCOCC2)ccc1/C=C1\C(=O)NC(=O)N(Cc2ccc3c(c2)OCO3)C1=O was read as NPC1 prom act -6%, SMN2 splice up 4%, ELG1 genotox 1%, FLuc counter 17µM*, KinaseGlo FLuc -2% and Rab9 promoter act -6%.
Screening CN(C)CCCNc1c2c(nc3ccc(Cl)cc13)CCCC2 returned SMN2 splice up -4%[9.22 µM] and KinaseGlo FLuc 2%[7.66 µM].
For c1ccc2c(c1)Sc1ccccc1N2C[C@H]1CN2CCC1CC2 the results were SMN2 splice up -17%[9.22 µM] and KinaseGlo FLuc -1%[7.66 µM].
`COc1ccc(C)cc1NC(=O)CN1CCN(CC(=O)Nc2ccccc2F)CC1` gave NPC1 prom act -3%, SMN2 splice up -54%, ELG1 genotox inconclusive, FLuc counter 2%, KinaseGlo FLuc 2% and Rab9 promoter act -10%.
O=C(Nc1ccc2c(c1)OCCO2)c1cccn(Cc2cccc(F)c2)c1=O was read as FLuc counter 21µM*.
For Nc1cccc2ccccc12 the results were SMN2 splice up -3%.
